Bioassay records deposited in PubChem by Pan Lab, Icahn School of Medicine at Mount Sinai.
The full list was thinned out, with hits kept by preference.
RBX1-CUL1 inh – inhibitors of human ROC1-CUL1 ubiquitin ligase activity. actives 0.6% (n = 140,000). AID 1347404, 2020. inhibition, % at 10 µM. E3 ubiquitin-protein ligase RBX1 (Homo sapiens) + Cullin-1 (Homo sapiens), P62877+Q13616. in vitro K48 di-Ub FRET, acceptor:donor ratio, 45 min; in the data active = inhibition above about 25%
Target sequence (P62877 whole entry, looked up): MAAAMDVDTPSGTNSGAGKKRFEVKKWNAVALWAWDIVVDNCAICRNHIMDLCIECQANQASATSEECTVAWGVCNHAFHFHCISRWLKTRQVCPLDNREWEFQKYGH
Target sequence (Q13616 whole entry, looked up): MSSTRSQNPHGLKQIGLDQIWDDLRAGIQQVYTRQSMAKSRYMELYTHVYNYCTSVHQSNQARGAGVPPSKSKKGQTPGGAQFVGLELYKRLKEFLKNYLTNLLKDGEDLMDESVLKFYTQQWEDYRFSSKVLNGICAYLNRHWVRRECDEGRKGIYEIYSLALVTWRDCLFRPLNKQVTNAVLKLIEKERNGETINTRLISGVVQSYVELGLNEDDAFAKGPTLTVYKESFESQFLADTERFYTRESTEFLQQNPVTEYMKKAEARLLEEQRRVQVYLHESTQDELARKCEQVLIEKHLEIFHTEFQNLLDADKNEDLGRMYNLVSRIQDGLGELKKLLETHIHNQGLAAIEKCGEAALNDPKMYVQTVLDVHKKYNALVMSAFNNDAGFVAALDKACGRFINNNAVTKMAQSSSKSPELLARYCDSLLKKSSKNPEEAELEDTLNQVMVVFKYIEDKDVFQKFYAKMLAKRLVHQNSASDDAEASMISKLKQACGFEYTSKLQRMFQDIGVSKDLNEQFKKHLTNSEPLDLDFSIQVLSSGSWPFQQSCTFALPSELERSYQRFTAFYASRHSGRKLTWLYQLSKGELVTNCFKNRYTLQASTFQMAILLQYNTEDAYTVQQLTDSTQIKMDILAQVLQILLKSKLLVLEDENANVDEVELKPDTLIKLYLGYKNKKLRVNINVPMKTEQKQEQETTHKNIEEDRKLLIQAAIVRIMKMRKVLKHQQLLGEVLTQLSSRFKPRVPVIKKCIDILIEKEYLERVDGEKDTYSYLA
Of the large screens only hits and unclear results are named; the others gave an inactive call.

CC(C)(C)c1ccc(CN2CCN(c3ccnc4cc(Cl)ccc34)CC2)cc1	none
Cc1ccc(COc2ccc(Cl)cc2/C=C2\C(=O)NN(c3ccccc3)C2=O)cc1	none
COC(=O)COc1ccc2c(=O)c(Oc3ccc(Cl)cc3)coc2c1	none
CC(C)C(=O)Nc1nc2ccccc2s1	none
N#CC1C=C(C(=O)O)C(=O)N=C1SCc1ccccc1Cl (centres undefined)	RBX1-CUL1 inh 73.1
COc1cc(C(c2c(C)[nH][nH]c2=O)c2c(C)[nH][nH]c2=O)ccc1OC(=O)c1cccc(C)c1	none
Cc1c(Sc2c(C)n(C)n(-c3ccccc3)c2=O)c(=O)n(-c2ccccc2)n1C	none
COc1ccc(S(=O)(=O)N2CCC(C(=O)N3CCN(Cc4ccccc4)CC3)CC2)cc1Cl	none
COCCN(Cc1ccn[nH]1)CC1CCCN(C2Cc3ccccc3C2)C1 (centres undefined)	none
O=C(O)CSc1nnc2c(n1)OC(c1ccc(Cl)cc1)Nc1ccccc1-2 (centres undefined)	none
Cc1c(NC(c2ccccc2)(c2ccccc2)c2ccccc2)cc(NC(c2ccccc2)(c2ccccc2)c2ccccc2)c(C)c1[N+](=O)[O-]	none
O=C(CSc1nnc(NC(=O)c2ccccc2Br)s1)Nc1ccc2c(c1)oc1ccccc12	none
Cc1ccc2c(c1)C(=O)C(C(c1ccc(Cl)cc1Cl)C1C(=O)Oc3ccc(C)cc3C1=O)C(=O)O2 (centres undefined)	RBX1-CUL1 inh 56
CCc1nnc(NC(=O)CSc2nnc(COc3ccccc3OC)n2-c2ccccc2)s1	none
CC(C)Oc1ccc(C(=O)C2C(=O)C(=O)N(c3ccccn3)C2c2ccc(Cl)cc2)cc1 (centres undefined)	none
N#CC1C(=N)Oc2cc(O)c(C=Nc3cc(C(F)(F)F)ccc3Cl)cc2C1c1ccco1 (centres undefined)	RBX1-CUL1 inh 85
Cc1ccccc1NC(=O)c1c(C)nc(SCC(=O)c2ccc(O)c(O)c2)c(C#N)c1-c1cccnc1	RBX1-CUL1 inh 28
COc1ccccc1C(=O)Nc1ncccc1Cl	none
COCCN1C(=O)/C(=C/c2ccccc2OCc2cccc(C(=O)O)c2)SC1=Nc1ccccc1	RBX1-CUL1 inh 67.7
CC(=O)Oc1ccccc1C(=O)Oc1ccccc1	none
OCc1ccc(C#Cc2ccccc2)o1	RBX1-CUL1 inh 81
COc1cc(/C=C2/C(=O)N(c3ccc(Cl)c(Cl)c3)N=C2C)ccc1OCc1ccccc1	none
Cc1cc(C(F)(F)F)c2c(C)nn(-c3ccc(C(=O)O)cc3)c2n1	none
Cc1ccccc1C(=O)N1CCN(c2ccc(NC(=O)CSc3ccc(Cl)cc3)cc2)CC1	RBX1-CUL1 inh 30
O=C(O)CCNc1nc(-c2ccccc2)nc2ccccc12	none
Cc1cc2c(n1-c1ccc(S(N)(=O)=O)cc1)CC(C)(C)CC2=O	none
COc1ccccc1C1CN(CC(=O)N2CCN(c3nc(C)cnc3C)CC2)Cc2ccccc2O1 (centres undefined)	none
C/C(=N\NC(=O)COc1c(Br)cc(C)cc1Br)c1ccccc1O	none
CCCCOc1ccc(C(NC(=O)c2ccc(OC)cc2)NC(=O)c2ccc(OC)cc2)cc1OC	none
CC(C)N(CCO)C(=O)c1coc(CN2CCN(c3ccccc3F)CC2)n1	none
O=C1C(=O)N(c2ccccc2)N=C(c2ccccc2)C1C(=O)c1ccccc1 (centres undefined)	none
CCOc1ccccc1/C=C1\SC(=Nc2ccc(C(=O)OC)cc2)N(C)C1=O	none
CCOC(=O)Cn1cc(/C=c2\sc3n(c2=O)C(c2ccc(SC)cc2)C(C(=O)OCC)=C(c2ccccc2)N=3)c2ccccc21 (centres undefined)	none
CC(Sc1nc(-c2ccccc2)cc(C(F)(F)F)n1)C(=O)Nc1ccc(Cl)c(Cl)c1 (centres undefined)	none
C1=C(c2ccccc2)N2C(=NN=C(c3ccccc3)C2c2ccccc2)S1 (centres undefined)	RBX1-CUL1 inh 41
CCOC(=O)c1c(Cl)cc(C)nc1Cl	none
Cc1ccccc1N1C(=O)/C(=C/c2cccn2-c2cccc(C(=O)O)c2)C(=O)NC1=S	RBX1-CUL1 inh 102
NCc1ccccc1Sc1ccc(Cl)cc1	RBX1-CUL1 inh 31.2
Cn1ccnc1SCC(=O)N1N=C2c3ccccc3CCC2C1c1ccc(F)cc1 (centres undefined)	none
COc1cc(/C=C2/C(=O)NN(c3ccc(C)cc3)C2=O)cc(Cl)c1OC	none
CC1=C(C#N)C(=O)N(CCO)C(=O)/C1=C\c1ccc(-c2ccccc2)o1	none
CCOC(=O)c1sc2nc(-c3ccccc3)[nH]c(=O)c2c1C	none
Cc1ccc(C2C(C)C(N3CCC(C(=O)N4CCC(C)CC4)CC3)NS2(=O)=O)cc1C (centres undefined)	none
Cc1ccc(-c2cn3c(n2)sc2cc(C(=O)NCCCN4CCCCCC4)ccc23)cc1	RBX1-CUL1 inh 39
O=S(=O)(CC1CC1)c1ncc(CN2CCC(O)CC2)n1CC1CCCCC1	none
O=C1C2C(c3ccc(Br)cc3)OC3(C(=O)c4ccccc4C3=O)C2C(=O)N1c1ccc(Oc2ccc(Cl)cc2)cc1 (centres undefined)	none
O=C1CC=Cc2ccc(O)c(O)c2C1=O	RBX1-CUL1 inh 53
Cc1cccc(OCC(=O)NCC(=O)N/N=C/c2ccc(-c3ccc(C(=O)O)cc3)o2)c1	none
CC(C)N(Cc1nccn1C)c1nc2nonc2nc1NCc1ccccc1	none
CCOc1ccc(/C=C2/C(=O)NN(c3cccc(F)c3)C2=O)cc1OC	none
O=C1C(=O)N(c2nnc(SCc3ccccc3F)s2)C(c2ccc(Cl)cc2)C1C(=O)c1cc2ccccc2o1 (centres undefined)	none
O=C(CN1CCN(C2CCCCC2)C(=O)C1=O)Nc1ccc(Cl)cc1	none
O=C1NN(c2ccc(Cl)cc2)C(=O)/C1=C/c1ccc(O)cc1	none
COc1ccc(N2C(=O)/C(=C/c3cccn3C(C)(C)C)C(=O)NC2=S)cc1	none
Oc1ccc(NCc2ccccc2OCc2ccccc2F)cc1	none
COc1ccc(OC)c(C(=O)O)c1N	none
Cc1ccc(C(C)C)c(OCC(=O)NNC(=O)CCCC(=O)NNC(=O)COc2cc(C)ccc2C(C)C)c1	none
Cc1ccc(NC(=O)C(F)(F)F)cc1C(O)(C(F)(F)F)C(F)(F)F	none
Cc1ccc(CN2CC[C@@H](N3CCCCCC3)[C@H](O)C2)cc1C	none
Cc1ccccc1NC(=O)CSc1nc2sc3c(c2c(=O)n1-c1cccc2ccccc12)CCCC3	none
Cc1cc(C(=O)O)ccc1-n1c(C)ccc1C	RBX1-CUL1 inh 99
CC(=O)Nc1ccc(Oc2cc(NC(=O)c3ccccc3)cc([N+](=O)[O-])c2)cc1	none
CCOC(=O)c1sc(NC(=O)C(F)(F)F)c(C#N)c1C	none
COc1cc(/C=C2\C(=O)NN(c3ccccc3)C2=O)cc(Br)c1OCCCOc1ccc(C)cc1	none
O=C1NN(c2cccc(Cl)c2)C(=O)/C1=C/c1ccc(Cl)cc1	RBX1-CUL1 inh 64
CCN=C1CC=C(Br)C=C(C(=O)/C=C/c2cccc(Cl)c2Cl)C1=O	none
COC(=O)c1ccccc1NC(=O)C(C)(COC(C)=O)COC(C)=O	none
O=C1NC(=S)N(c2ccccc2)C(=O)/C1=C/c1cccn1-c1ccc(Br)cc1	none
CCOC(=O)C1=CN(Cc2ccc(OC)cc2)C=C(C(=O)OCC)C1c1cccc(OC)c1	none
C=NCCS(=O)(=O)N1CCCCC1	none
COc1cc(C(=O)/C(=C/c2cccc(Cl)c2)c2nc3ccccc3o2)cc(OC)c1OC	none
COc1cc(Cl)cc(C=C2C(=O)N(C)C(=O)N(C)C2=O)c1O	none
Cc1cccc(C)c1NS(=O)(=O)c1ccc2c(c1)[C@H]1C=CC[C@H]1[C@@H](c1ccc(Cl)cc1)N2	none
CC(=O)Nc1cccc2c1C(=O)N(c1cccc(C(=O)O)c1)C2=O	none
Cc1cc(Cl)c(Cl)cc1S(=O)(=O)N1CCN(C)CC1	none
N#CC1=CC2CCCC2=NC1=S (centres undefined)	RBX1-CUL1 inh 105.7
O=C(O)c1cccc(-n2cccc2/C=C2\SC(=O)N(Cc3ccccc3F)C2=O)c1	none
Cc1cccc(C)c1-n1nnnc1C1(NCC(=O)O)CCCC1	none
CCCCc1[nH]nc2c1C1(C(=O)N(C)c3ccccc31)C(C#N)C(=N)O2 (centres undefined)	none
O=C1C2=C(CCCC2)C(=O)N1c1c(F)cc(Cl)c2c1OCCO2	none
C=CCN1C(=O)/C(=C/c2ccc(Oc3ccc([N+](=O)[O-])cn3)cc2)C(=O)NC1=S	none
O=C(Cc1ccccc1)Nc1ccccc1C(=O)OCC(=O)c1cccc([N+](=O)[O-])c1	none
